From PubChem
TRHR ag: activates the human TRH receptor; 360,000 tested, 0.18% active; activation, % at 2 µM; P34981; TRHR cells, calcium flux fluo-8, FDSS agonist mode; note: 0% is about no effect
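Steps: seed TRHR cells overnight; add fluo-8 no-wash Ca dye, RT 30 min–1.5 h; record 10 s baseline; pin-transfer compounds; monitor fluorescence 1 cycle/s for the agonist window. Calcium increases flag candidate agonists.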
D1 antag: antagonists of human D1 dopamine receptor | P21728 | HEK293 TREx D1 cells, calcium flux, dopamine EC80; active compounds read low | activity change, negative = inhibition, % at 10 µM | 360,000 tested, 3.2% active | AID 504652; in the data active = activity change below about -30%; note: % is set by controls: 0 for no effect and ±100 for the full control effect
Target sequence (P21728 whole entry, looked up): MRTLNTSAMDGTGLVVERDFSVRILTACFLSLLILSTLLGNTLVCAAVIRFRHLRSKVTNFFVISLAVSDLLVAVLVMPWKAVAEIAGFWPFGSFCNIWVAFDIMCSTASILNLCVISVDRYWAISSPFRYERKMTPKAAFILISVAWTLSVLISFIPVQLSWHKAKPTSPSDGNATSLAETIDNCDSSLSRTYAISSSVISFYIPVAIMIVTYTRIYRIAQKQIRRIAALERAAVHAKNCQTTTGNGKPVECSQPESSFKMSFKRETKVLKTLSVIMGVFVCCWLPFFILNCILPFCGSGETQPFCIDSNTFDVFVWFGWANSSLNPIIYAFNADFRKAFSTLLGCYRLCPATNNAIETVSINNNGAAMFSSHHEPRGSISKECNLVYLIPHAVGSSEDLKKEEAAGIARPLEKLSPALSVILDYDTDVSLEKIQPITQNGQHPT
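Inducible Hek293 Trex D1 cells (tetracycline, overnight, 30 C). Calcium dye 30–90 min RT. Antagonist mode: EC80 dopamine added after 180 s compound read.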
TRHR enhancer: allosteric enhancers of human TRH receptor; P34981; TRHR cells, fluo-8 calcium fluorescence, EC20 TRH enhancement; enhancement, % at 2 µM; 360,000 tested, 0.66% active; in the data active = enhancement above about 30%; note: 0% is about no effect
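Enhancer read-out: after compound pinning and an initial kinetic agonist-mode read, an EC20 of TRH (10 nM final) was injected and fluo-8 calcium signal (Ex 480/Em 530) followed at 1 s/cycle for 100 cycles in TRHR-expressing cells.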
D1 PAM: potentiators of human D1 dopamine receptor. 360,000 tested, 0.036% active. potentiation, % at 10 µM. P21728. HEK293 TREx D1 cells, calcium flux, dopamine EC20 potentiation; in the data active = potentiation above about 30%; note: 0% is about no effect
D1 agonist: human D1 receptor agonism; HEK293 T-REx D1 cells, calcium flux, agonist mode; 360,000 tested, 1% active; activation, % at 2 µM; AID 504660; P21728; note: 0% is about no effect
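Tetracycline-induced HEK293 TREx D1 cells, force-coupled to calcium signalling, were dye-loaded with a no-wash calcium kit. Compound was pin-added after a 10 s baseline. Fluorescence was read kinetically at 1 cycle/s for 180 s, with calcium rises flagged as agonism.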
The depositor's hits bear a star. A selection: hits, their analogues and other compounds. The true share with any hit is near 4.6%. Cut-off read from the data, not from the text of the source, unless noted: active = activation above about 30%; inactive = the rest.

SMILES | TRHR ag | D1 antag | TRHR enhancer | D1 PAM | D1 agonist
Cc1c(C)n(Cc2ccccc2)c2ccc(C(=O)NCc3ccco3)cc12 | -0.6 | -70.3* | -3.7 | -7.7 | 6.8
COc1cc(/C=C2/SC(=S)N(Cc3ccccc3)C2=O)ccc1O | 39.4* | 6.5 | 6.8 | 7.8 | 102.3*
CCOc1ccc([N+](=O)[O-])c(N)c1 | 1.0 | -33.1* | 0.0 | -4.9 | 0.7
CCOC(=O)C1=C(O)/C(=C\c2cc(C)n(-c3ccccc3F)c2C)N=C1C | 0.9 | -0.2 | -7.6 | -4.0 | 3.9
OCCN1CCN(CCCN2c3ccccc3Sc3ccc(Cl)cc32)CC1 | 1.8 | -83.1* | 1.0 | -5.8 | 11.7
c1coc(CNc2ncnc3nc[nH]c23)c1 | 0.6 | 0.5 | -0.4 | 0.3 | 2.9
O=C(NCc1ccc(F)cc1)c1ccc(CS(=O)Cc2ccc(Cl)cc2)o1 (configuration not stated) | -2.1 | -25.6 | 9.8 | -5.3 | 16.7
CCN1C(=O)C(CC(=O)Nc2ccc(OC)cc2)N(CCCN2CCN(c3ccc(F)cc3)CC2)C1=S (configuration not stated) | 1.5 | -43.1* | 0.2 | -6.4 | 10.7
CN(C)C1(CNC(=O)COc2ccc(C(C)(C)C)cc2)CCCCC1 | 2.3 | 0.0 | 0.7 | -0.8 | 15.1
CCOC(=O)c1ccc(NC(=O)CN2C(=O)CC(c3ccc(C)c(C)c3)=Nc3ccccc32)cc1 | 1.0 | -2.1 | 3.4 | -3.1 | 4.4
Cc1ccc(NC(=O)c2cc(N3C(=O)C=CC3=O)ccc2N2CCOCC2)cc1 | 3.1 | -23.8 | 2.1 | -1.1 | 3.1
COc1ccccc1Cn1c(/C=C/c2ccccc2)nc2ccccc21 | 1.3 | -31.5* | 2.4 | -4.8 | 9.6
O=C(CCSCc1cnn(-c2ccccc2)c1-n1cccc1)NCc1ccccc1F | 0.2 | 3.5 | -0.8 | -0.6 | 1.1
Cc1cc(S(=O)(=O)N2CCN(Cc3noc(CCC(=O)N4CCCCC4)n3)CC2)ccc1F | -0.4 | 12.0 | 4.9 | -1.9 | 6.5
Cc1ccc(-n2ncc3c(N(C)Cc4ccccc4)ncnc32)cc1 | 0.7 | -12.3 | -2.5 | 3.2 | 4.5
CCOc1ccc(CCNC(=O)COC(=O)c2ccc(S(C)(=O)=O)cc2)cc1OCC | -0.1 | 3.0 | -2.3 | -6.8 | 0.8
C=CCn1c(COc2cccc3ccc(C)nc23)nnc1SCC(=O)OC | 0.0 | -12.3 | -1.3 | -3.8 | 2.3
COc1ccccc1N=Nc1[nH]c2ccc(C)cc2c1O | 0.0 | -8.3 | 34.1* | -5.2 | 0.8
CN(C)CCCN(C(=O)c1ccc2c(c1)CCCC2)c1nc2cc3c(cc2s1)OCO3 | 1.0 | -27.4 | 2.0 | -1.6 | 39.5*
Cc1cc(C)c(NC(=O)CSc2cn(CC(=O)N3CCOCC3)c3ccccc23)c(C)c1 | -0.5 | -1.9 | 4.4 | -2.6 | 3.0
N#Cc1c(SCc2ccccc2)sc(C(=O)c2ccccc2)c1N | -0.4 | -49.1* | -20.5 | -6.2 | -0.6
CC(=O)Nc1ccc(NC(C)=O)s1 | -0.1 | -33.7* | 1.0 | -4.5 | 2.3
CC(C)c1cc(CNC(=O)c2ccc(OC3CCN(Cc4ccccn4)CC3)cc2)on1 | 0.2 | -53.5* | -1.6 | -7.1 | 12.9
COc1ccc(-n2c(=O)c3c(c4cc(OC)ccc4n3C)n(Cc3cc(C)ccc3C)c2=O)cc1 | -0.1 | -74.2* | 3.5 | -3.2 | -1.3
C=CCc1ccccc1OCC(O)CN1CCN(c2ccccc2)CC1 (configuration not stated) | -1.7 | -39.3* | 4.7 | -0.1 | -3.3
SMILES | TRHR ag | D1 antag | TRHR enhancer | D1 PAM | D1 agonist
CCOC(=O)c1ccc(NC(=O)CCc2nc(-c3ccc(Cl)cc3)no2)cc1 | 0.0 | -19.2 | 11.3 | -3.9 | 20.4
CNC(=S)N(CCc1c(C)[nH]c2ccc(Cl)cc12)Cc1cccnc1 | -0.5 | -25.0 | 15.3 | -9.8 | 30.6*
Cc1ccc2oc(C(=O)N(C)Cc3ccc(C)o3)c(C)c2c1 | 0.3 | 2.3 | -3.1 | -6.2 | 0.6
CCOC(=O)c1ccc(NC(=O)COc2ccccc2CNC2CCCC2)cc1 | 2.5 | -36.2* | 2.5 | -7.2 | 24.5
CCN(Cc1ccccc1)S(=O)(=O)c1ccc(N2CCCCS2(=O)=O)cc1 | -0.4 | -31.2* | -6.2 | 0.8 | 11.7
COc1ccc(S(=O)(=O)N(CCc2ccccc2)CC(=O)Nc2cc(C)ccc2C)cc1 | 2.2 | 21.3 | -4.3 | -0.9 | 17.5
